Screening data as filed in PubChem BioAssay.
Pf Dd2 growth – qHTS Primary assay for Inhibitors of Plasmodium falciparum Dd2 growth in vitro | P. falciparum Dd2 growth, SYBR Green, 72 h | Potency, µM (doses to about 28.9 µM), inactives show top-dose activity, negative = inhibition, actives largely listed as inhibitors | hit rate 4.3% among 120,000; active = well fitted inhibition curve with a large enough effect;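 note: plate controls were DMSO vehicle for no effect and reference drug for full effect; nearly all actives have a fitted effect of over 65% in size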
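Infected erythrocytes (Dd2, 0.3% parasitemia, 2.5% hematocrit final) are added to compound in RPMI-1640/Albumax II medium, grown 72 h at 37C in low oxygen, then lysed with saponin/Triton-X containing SYBR Green and read by fluorescence.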
Starred values were filed as active, the others as inactive; i = inactive; ! = not active in a repeat; [ ] = dose if it differs, or a comment. The sample as a whole holds a higher share of hits than the screen did. Potency is the fitted concentration of half-maximal effect.

SMILES	Pf Dd2 growth
CCN(CC)C(=O)CSc1nc(-c2ccccc2F)nc2c1Cc1c(CO)cnc(C)c1O2	11µM*
CC(C)(C)OC(=O)N1CC(c2ccccc2)C1	i
COc1ccccc1C(=O)N1CCCN(C)c2ccccc21	-12%
O=C1NCc2ccccc2CC12CCCN2Cc1ccc(O)cc1O (configuration not stated)	-8%
O=c1c2cn[nH]c2nc(SCc2cccc(Br)c2)n1-c1ccc(Cl)cc1	9%
Cc1ccc(CN2CCC(CNC(=O)c3cc4ccc5cccnc5c4[nH]3)CC2)cc1	3.5µM*
COc1ccc(NC(=O)N2CC(c3noc(-c4ccccc4)n3)C2)c(C)c1	-5%
O=C(C1CCC1)N1CCC(c2noc(-c3cnccn3)n2)C1 (configuration not stated)	i[5.79 µM]
COc1cc(C(=O)N2CCN(CCc3ccncc3)CC2)cc(OC)c1OC	14%
O=C(c1ccc(-c2ncc3cnc(-c4ccccc4)cn23)cc1)N1CCS(=O)(=O)CC1	i
Cc1ccc(Cl)cc1Nc1nn2c(=O)c3ccc(C(=O)Nc4ccc(F)cc4)cc3nc2s1	-5%
Cc1nc2cccnc2n1CC1CCCN(C(=O)Nc2ccccc2Cl)C1 (configuration not stated)	i
Cc1ccccc1Nc1c(-c2cccnc2)nc2cccc(C)n12	-24%
CCCc1cnc2c(c1SCC(=O)Nc1ccccc1OCC)c(=O)n(C)c(=O)n2C	2%
O=C1OC2(CN1CC1CCOCC1)CN(c1ccccc1-c1ccccc1)C2	-25%[44.1 µM]
Cc1cccc(-c2noc([C@@H]3Cc4nc[nH]c4CN3C(=O)c3ccc(F)cc3)n2)c1	i
O=C(C[C@@H]1CCNC[C@@H]1Cc1cc(-c2ccccc2)on1)N1CCOCC1	10%[44.1 µM]
CC(=O)c1cc(C(=O)NC2CCCN(c3nc4ccccc4s3)C2)[nH]n1 (configuration not stated)	-16%
Cn1cnnc1C1CCN(C(=O)C2CCCN(C(N)=O)C2)CC1 (configuration not stated)	5%
Cc1noc(C)c1C(=O)N1CCC2(CC1)CC(N[S+](C)(=O)[O-])c1ccccc12 (configuration not stated)	4%
CCN(CC)Cc1cnc2c(C(=O)NC3CCC(O)CC3)cnn2c1 (configuration not stated)	-14%
O=C(NC1CCN(c2ccc(F)cc2)C1=O)c1ccccc1C(F)(F)F (configuration not stated)	i
COc1ccccc1Cn1c(CNS(=O)(=O)c2ccc(C(C)C)cc2)nc2cccnc21	i
CN(C)c1nc2c(c(=O)[nH]1)CCN(Cc1ccc(OC(F)(F)F)cc1)CC2	9%[5.79 µM]
CCOC(=O)C1(Cc2cccc(OC)c2)CCCN(C(=O)COc2ccccc2)C1 (configuration not stated)	-14%
SMILES	Pf Dd2 growth
CC(C)C(=O)N1Cc2ccccc2CC2(CCCCN2Cc2ccccn2)C1 (configuration not stated)	13µM*
Cc1ncc2c(c1CNC(=O)c1ccccc1-c1ncc[nH]1)CCNC2	-15%
O=C(c1ccccc1)N1CCc2nc(C3CC3)nc(-c3ccc(O)cc3)c2CC1	-2%
O=S(=O)(c1ccccc1Cl)N1CCCC(CO)(Cc2cccc(Cl)c2)C1 (configuration not stated)	-21%
O[C@]12CCNC[C@H]1CN(Cc1ccc(C(F)(F)F)cc1F)CC2	-27%
CCOc1ccc(-c2cc(OC(=O)c3ccc(OC)cc3)c3c(C)oc(C)c3c(=O)c2)cc1	10µM*
CCCN(CCC)C(=O)[C@@]12CCCC[C@H]1N(CCC(C)C)C(=O)CC2	10µM*
COC[C@@H]1CN(C(=O)COc2cccc(C)c2)C[C@H]1c1ccncc1	13%
O=C([C@@H]1C[C@H](Oc2cccnc2)CN1S(=O)(=O)Cc1ccccc1F)N1CCOCC1	10%
CCn1cc(CN(C)C2CCc3nn(CC4CC4)c(=O)n3CC2)c(C)n1 (configuration not stated)	2%
Cc1cnc(CCNC(=O)C2CCCC2)n1Cc1ccc(F)cc1	-8%
Cn1cc(CN2C[C@@H]3OCC(=O)N[C@@H]3C2)c2ccccc21	i
Cn1nccc1C(=O)N1CCC(N2CC(OCC3CC3)C23CCOCC3)CC1 (configuration not stated)	-20%
O=C(NC1CCCCC1)c1ccc(CSc2nc3ccncc3n2Cc2cccc(F)c2)cc1	11µM*
COc1ccc(CN2CC3(CCN(C(=O)c4cccs4)CC3)C2=O)cc1	-14%
CN1CCCCCC(O)c2cc(C(=O)NCCCc3ccccc3)ccc21 (configuration not stated)	-18%
CCc1ccc(CSc2nc(-c3ccc(OC)cc3)nc3c2Cc2c(CO)cnc(C)c2O3)cc1	-6%
COc1ccc(CCN2C(=O)c3[nH]nc(-c4ccccc4O)c3C2c2ccc(OC)cc2)cc1 (configuration not stated)	10µM*
CC(=O)N1CCN(c2nc3c(s2)CC(C(=O)Nc2cccc(C(C)(C)C)c2)CC3)CC1 (configuration not stated)	-13%
CN1CCC(C(=O)N2Cc3ccccc3CC3(CCCCN3CC3CCNCC3)C2)CC1 (configuration not stated)	18%
Cc1ccc(-n2nc(C)c([C@H]3C=C[C@@H](O)C3)c2C)cc1Cl	i
O=C(O)CCCC(=O)N1Cc2ccccc2CC2(CCCN2Cc2ccccc2)C1 (configuration not stated)	-7%
CCOC(=O)c1ccc(NC(=O)CN2C(=O)C(C)(C)c3ccccc32)cc1	15%
CCCN(CC1CCOC1)C(=O)Nc1ccc(C)c(F)c1 (configuration not stated)	i[5.79 µM]
Cc1ccccc1CN1Cc2nc(-c3cnn(C)c3)ccc2OCC1=O	i
SMILES	Pf Dd2 growth
Cc1cc(-c2nc3ncccc3[nH]2)c(C)[nH]1	28µM*!
CCCS(=O)(=O)c1nc(S(=O)(=O)c2ccc(C)cc2)c(NCC(C)C)s1	8.9µM*
O=C1NCCCCCCN(S(=O)(=O)Cc2ccccc2F)[C@H]2CCC[C@@H]12	-4%
Cc1ccc(-n2ncc(C(=O)N3CCN(c4ccccn4)CC3)c2C2CCN(C(=O)OC(C)(C)C)CC2)cc1C	36%
CN(C)c1cccc(-c2cnc3[nH]cc(CC(=O)NCc4cccnc4)c3c2)c1	8.9µM*
CC(=O)Nc1ccc(C(O)[C@H]2COCC(=O)N2CC2CCCCC2)cc1 (some centres not stated)	17%[44.1 µM]
CC1CCCN(C(=O)c2cc3ccc4cccnc4c3[nH]2)C1 (configuration not stated)	-13%
Cc1cc(N2CCN(C)CC2)nc2ccc(NC(=O)Nc3cccc(Cl)c3)cc12	1µM*
CCN(Cc1ccccc1)C(=O)CC1CCCN(c2cn[nH]c(=O)c2)C1 (configuration not stated)	12%
COc1cc(OC)c(NC(=O)c2ccc3c(c2)N(Cc2ccc(C)cc2)CCS3)cc1Cl	11µM*
COc1cccc(NC(=O)N2CCCC(Cn3c(C)nc4cccnc43)C2)c1 (configuration not stated)	i
COc1cc(CNc2ccc3[nH]c(=O)[nH]c3c2)cc(Cl)c1OCc1ccc(F)cc1	-26%
CC(C)CS(=O)(=O)N[C@@H]1C[C@H](Cn2cc(CN(C)C)nn2)[C@@H](O)[C@H]1O	16%[44.1 µM]
CN1CCN(Cc2ccc(Nc3cnc4ccc(-c5ccccc5)nn34)cc2)CC1	2.2µM*
CCN1c2cc(C(=O)N3CCN(c4ccccc4)CC3)ccc2C(=O)N2CCCCC21 (configuration not stated)	i
COCCCNC(=O)c1ccc(Cn2c(SCc3cccc(C)c3)nc3cccnc32)cc1	i
CC(C)CCNC(=O)NC1CCN(C(=O)N2CC3CC(C2)[C@H]2CCCC(=O)N2C3)CC1 (some centres not stated)	-21%
Cc1ccc(C(=O)N[C@H]2CO[C@H]3[C@@H]2OC[C@@H]3Nc2nccc(C(C)(C)C)n2)cc1	11µM*
Cc1ccccc1-c1nccn2c(C3CN(C(=O)c4cc5ccccc5[nH]4)C3)ncc12	11µM*
CC(=O)N1CC2(Cc3ccccc31)CN([S+](=O)([O-])c1c(C)noc1C)C2	16%
